Columns and labels:
Assay type in all cases: functional
Plasmodium falciparum [1] = experiment: GSK_TCMDC: Inhibition of Plasmodium falciparum 3D7 in whole red blood cells, using parasite LDH activity as an index of growth. Test compounds present at 2uM
Plasmodium falciparum [2] = experiment: GSK_TCMDC: Inhibition of Plasmodium falciparum Dd2 in whole red blood cells, using parasite LDH activity as an index of growth. Test compounds present at 2uM
HepG2 = experiment: GSK_TCMDC: Percent inhibition of human HepG2 cell line. Test compounds present at 10uM.

NCC1CCCN1Cc1cccc(-c2ccc(-c3nc4ccccc4[nH]3)s2)c1.O=C(O)C(F)(F)F (centres undefined)
Inhibition (Plasmodium falciparum [1]): 99%
Inhibition (Plasmodium falciparum [2]): 66%
Inhibition (HepG2): 16%

Cc1nnc2sc(-c3cccc(NC(=O)c4ccc(N5CCCCC5)c([N+](=O)[O-])c4)c3)nn12
Inhibition (Plasmodium falciparum [1]): 87%
Inhibition (Plasmodium falciparum [2]): 20%
Inhibition (HepG2): 3%

Cc1n[nH]c2ccc(-c3ccc4nccc(N5CCC(N)CC5)c4c3)cc12.Cl
Inhibition (Plasmodium falciparum [1]): 100%
Inhibition (Plasmodium falciparum [2]): 100%
Inhibition (HepG2): 67%

Cc1cc(F)ccc1-c1nc(NCC(O)CNCCc2ccccc2)nc2c1ccc(=O)n2-c1c(F)cccc1F.O=C(O)C(F)(F)F (centres undefined)
Inhibition (Plasmodium falciparum [1]): 100%
Inhibition (Plasmodium falciparum [2]): 100%
Inhibition (HepG2): 25%

COc1cccc(C(C)(C)NC[C@@H](O)[C@H](Cc2ccccc2)NC(=O)c2cc(C3CCCC3)cc(N3CCCCS3(=O)=O)c2F)c1.O=CO
Inhibition (Plasmodium falciparum [1]): 99%
Inhibition (Plasmodium falciparum [2]): 99%
Inhibition (HepG2): 16%

COc1ccc(C=C2SC(=N)N(c3ccccc3OC)C2=O)cc1
Inhibition (Plasmodium falciparum [1]): 97%
Inhibition (Plasmodium falciparum [2]): 95%
Inhibition (HepG2): 47%

COc1ccc2nccc([C@@H](O)CN3CCC(NCc4[nH]c5ccccc5c4F)CC3)c2c1.O=C(O)C(=O)O
Inhibition (Plasmodium falciparum [1]): 100%
Inhibition (Plasmodium falciparum [2]): 61%
Inhibition (HepG2): 19%

COc1ccc(C2CC(=O)C3=C(C2)NC(C)=C(C(=O)OC2CCCC2)C3c2cccc(O)c2)cc1 (centres undefined)
Inhibition (Plasmodium falciparum [1]): 88%
Inhibition (Plasmodium falciparum [2]): 83%
Inhibition (HepG2): 0%

Cc1nnc(N2C(=N)SC(=Cc3ccc(-c4ccc(OC(F)(F)F)cc4)o3)C2=O)s1
Inhibition (Plasmodium falciparum [1]): 85%
Inhibition (Plasmodium falciparum [2]): 58%
Inhibition (HepG2): 37%

Cc1[nH]c2ccccc2c1C(=O)C(C)Sc1nnc(-c2ccccc2Br)[nH]1 (centres undefined)
Inhibition (Plasmodium falciparum [1]): 100%
Inhibition (Plasmodium falciparum [2]): 100%
Inhibition (HepG2): 0%

CCCCN1CC[C@@H](CCC(O)c2cc(OCCC)nc3ccc(OC)cc23)[C@@H](CC)C1.O=C(O)C(=O)O (some centres undefined)
Inhibition (Plasmodium falciparum [1]): 100%
Inhibition (Plasmodium falciparum [2]): 99%
Inhibition (HepG2): 23%

Clc1ccc(CNc2nc(NCCc3c[nH]cn3)nc(N3CCCC4CCCCC43)n2)cc1 (centres undefined)
Inhibition (Plasmodium falciparum [1]): 100%
Inhibition (Plasmodium falciparum [2]): 100%
Inhibition (HepG2): 10%

Cc1cc(N[C@@H](Cc2ccccc2)C(=O)NCCOc2ccccc2)nc(NCc2ccccc2C)n1.O=C(O)C(F)(F)F
Inhibition (Plasmodium falciparum [1]): 100%
Inhibition (Plasmodium falciparum [2]): 80%
Inhibition (HepG2): 32%

O=C(Nc1cccc(CN2CCCN(Cc3ccccc3)CC2)c1)c1cc2ccccc2s1.O=C(O)C(F)(F)F
Inhibition (Plasmodium falciparum [1]): 87%
Inhibition (Plasmodium falciparum [2]): 28%
Inhibition (HepG2): 41%

Nc1c2ccccc2nc2cc(Cl)ccc12
Inhibition (Plasmodium falciparum [1]): 100%
Inhibition (Plasmodium falciparum [2]): 86%
Inhibition (HepG2): 24%

CN(C)CCCNCc1ccc(-c2ccc(C(F)(F)F)cc2)cc1
Inhibition (Plasmodium falciparum [1]): 96%
Inhibition (Plasmodium falciparum [2]): 35%
Inhibition (HepG2): 30%

COc1cccc(Nc2nc(C)cc(NC3CCN(Cc4ccccc4)CC3)n2)c1
Inhibition (Plasmodium falciparum [1]): 100%
Inhibition (Plasmodium falciparum [2]): 46%
Inhibition (HepG2): 15%

O=C(Nc1cccc(CN2CCN(C(=O)c3cccc(Cl)c3)CC2)c1)c1ccco1.O=C(O)C(F)(F)F
Inhibition (Plasmodium falciparum [1]): 96%
Inhibition (Plasmodium falciparum [2]): 94%
Inhibition (HepG2): 7%

Oc1ccc(CN2CCC(N3CCN(CCc4ccccc4)CC3)C(O)C2)cc1Cl (centres undefined)
Inhibition (Plasmodium falciparum [1]): 100%
Inhibition (Plasmodium falciparum [2]): 77%
Inhibition (HepG2): 0%

COc1cc2nc(N3CCC(C(N)=O)CC3)nc(NCc3ccccc3)c2cc1OC
Inhibition (Plasmodium falciparum [1]): 100%
Inhibition (Plasmodium falciparum [2]): 23%
Inhibition (HepG2): 23%

COc1ccc2nccc([C@@H](O)CN3CCC(NCc4ccc5c(c4)OCCO5)CC3)c2c1.O=C(O)C(=O)O
Inhibition (Plasmodium falciparum [1]): 100%
Inhibition (Plasmodium falciparum [2]): 92%
Inhibition (HepG2): 9%

CC(=NO)C1=C(O)C(c2ccccc2)N(c2ccccc2)C1=O (centres undefined)
Inhibition (Plasmodium falciparum [1]): 99%
Inhibition (Plasmodium falciparum [2]): 23%
Inhibition (HepG2): 12%

CCn1c(Sc2ccc([N+](=O)[O-])c(C#N)c2)nnc1-c1cccc(Cl)c1
Inhibition (Plasmodium falciparum [1]): 89%
Inhibition (Plasmodium falciparum [2]): 22%
Inhibition (HepG2): 8%

Cc1cccc2nc(-c3ccc(-c4cccc(NC(=O)Nc5ccc(Cl)c(Cl)c5)c4)s3)[nH]c12
Inhibition (Plasmodium falciparum [1]): 100%
Inhibition (Plasmodium falciparum [2]): 36%
Inhibition (HepG2): 46%

COc1ccc(S(=O)(=O)NC2CCN(c3ccc(C(F)(F)F)cc3NC(=O)OCC(C)C)CC2)cc1
Inhibition (Plasmodium falciparum [1]): 85%
Inhibition (Plasmodium falciparum [2]): 13%
Inhibition (HepG2): 19%

CCCCc1ccc(C(=O)Nc2ccc3nc(N4CCN(C)CC4)cc(C)c3c2)cc1
Inhibition (Plasmodium falciparum [1]): 90%
Inhibition (Plasmodium falciparum [2]): 21%
Inhibition (HepG2): 44%

Cc1cccc2nc(-c3ccc(-c4cccc(CNC(C)C)c4)s3)[nH]c12.O=C(O)C(F)(F)F
Inhibition (Plasmodium falciparum [1]): 100%
Inhibition (Plasmodium falciparum [2]): 97%
Inhibition (HepG2): 12%

O=C(Nc1cccc(-c2ccc(-c3nc4ccccc4[nH]3)cc2)c1)Nc1ccc2c(c1)OCO2
Inhibition (Plasmodium falciparum [1]): 90%
Inhibition (Plasmodium falciparum [2]): 8%
Inhibition (HepG2): 20%

COc1ccc(C=Cc2cc(=N)c3ccccc3[nH]2)cc1.I
Inhibition (Plasmodium falciparum [1]): 93%
Inhibition (Plasmodium falciparum [2]): 16%
Inhibition (HepG2): 38%

Cl.O=C(N[C@@H](Cc1ccccc1)[C@H](O)CNC1CCc2ccccc2C1)c1cc(C2CCCC2)cc(N2CCCC2=O)c1 (some centres undefined)
Inhibition (Plasmodium falciparum [1]): 99%
Inhibition (Plasmodium falciparum [2]): 76%
Inhibition (HepG2): 23%

CC[C@H](C)CNC(=O)c1cncc(-c2ccc(CNCCOc3ccccc3)cc2)c1.O=C(O)C(F)(F)F
Inhibition (Plasmodium falciparum [1]): 90%
Inhibition (Plasmodium falciparum [2]): 0%
Inhibition (HepG2): 7%

Cc1cccc2nc(-c3ccc(-c4ccc(NC(=O)Nc5ccsc5)cc4)s3)[nH]c12
Inhibition (Plasmodium falciparum [1]): 100%
Inhibition (Plasmodium falciparum [2]): 88%
Inhibition (HepG2): 74%

CN(CCCN(C)c1cc(NC(=O)c2cccc(F)c2)ccn1)Cc1cccc(O)c1.O=C(O)C(F)(F)F
Inhibition (Plasmodium falciparum [1]): 92%
Inhibition (Plasmodium falciparum [2]): 4%
Inhibition (HepG2): 0%

O=C(O)C(F)(F)F.O=S(=O)(NCCN1CCCC1)c1ccc(-c2cccc(CNCc3ccc(F)cc3)c2)s1
Inhibition (Plasmodium falciparum [1]): 99%
Inhibition (Plasmodium falciparum [2]): 50%
Inhibition (HepG2): 48%

O=C(/C=C/c1ccc(-c2ccccc2)cc1)NCCCCCN1CCC(c2c[nH]c3ccccc23)CC1
Inhibition (Plasmodium falciparum [1]): 97%
Inhibition (Plasmodium falciparum [2]): 23%
Inhibition (HepG2): 91%

Cc1cccc2nc(-c3ccc(-c4cccc(CNCc5cnn(-c6ccccc6)n5)c4)s3)[nH]c12.O=C(O)C(F)(F)F
Inhibition (Plasmodium falciparum [1]): 98%
Inhibition (Plasmodium falciparum [2]): 58%
Inhibition (HepG2): 40%

Cc1nc2nc(N)nc(N)c2c(C)c1Cc1ccccc1Br.Cl
Inhibition (Plasmodium falciparum [1]): 92%
Inhibition (Plasmodium falciparum [2]): 2%
Inhibition (HepG2): 65%

COc1ccccc1CNc1ccnc(N2CC(Oc3ccc(F)cc3)C2)n1
Inhibition (Plasmodium falciparum [1]): 97%
Inhibition (Plasmodium falciparum [2]): 95%
Inhibition (HepG2): 2%

CN(C)CCOc1cc(NC(=O)Nc2cccc3c(-c4ccncc4)cccc23)ccc1I.Cl
Inhibition (Plasmodium falciparum [1]): 100%
Inhibition (Plasmodium falciparum [2]): 28%
Inhibition (HepG2): 20%

O=C(Nc1ccccc1)Nc1ccc(-c2cccc(-c3nc4cc(C(F)(F)F)ccc4[nH]3)c2)cc1
Inhibition (Plasmodium falciparum [1]): 100%
Inhibition (Plasmodium falciparum [2]): 73%
Inhibition (HepG2): 59%

Cc1cc(N[C@@H](CC(C)C)C(=O)NC2CCCC2)nc(NCCc2ccc(F)cc2)n1.O=C(O)C(F)(F)F
Inhibition (Plasmodium falciparum [1]): 100%
Inhibition (Plasmodium falciparum [2]): 47%
Inhibition (HepG2): 15%

CCCn1c(O)nnc1SCC(=O)Nc1cc(C(F)(F)F)ccc1Cl
Inhibition (Plasmodium falciparum [1]): 96%
Inhibition (Plasmodium falciparum [2]): 94%
Inhibition (HepG2): 0%

CCOc1cccc2nc(NCCCNCc3ccc(Cl)c(Cl)c3)cc(NCCCNCc3ccc(Cl)c(Cl)c3)c12
Inhibition (Plasmodium falciparum [1]): 98%
Inhibition (Plasmodium falciparum [2]): 58%
Inhibition (HepG2): 96%

Cl.O=C(Nc1cc(Cl)cc(Cl)c1)Nc1ccnc2ccccc12
Inhibition (Plasmodium falciparum [1]): 96%
Inhibition (Plasmodium falciparum [2]): 65%
Inhibition (HepG2): 15%

N#Cc1cccc(CN2CCCN(c3ccc(NC(=O)c4cccs4)cc3)CC2)c1.O=C(O)C(F)(F)F
Inhibition (Plasmodium falciparum [1]): 96%
Inhibition (Plasmodium falciparum [2]): 95%
Inhibition (HepG2): 0%

C#CC(C)(CO)N1CCCC1 (centres undefined)
Inhibition (Plasmodium falciparum [1]): 95%
Inhibition (Plasmodium falciparum [2]): 1%
Inhibition (HepG2): 10%

O=C(O)C(F)(F)F.c1cc(CNCCN2CCNCC2)cc(-c2ccc(-c3nc4ccccc4[nH]3)cc2)c1
Inhibition (Plasmodium falciparum [1]): 98%
Inhibition (Plasmodium falciparum [2]): 11%
Inhibition (HepG2): 3%

SC(=Nc1ccc2c(c1)OCCO2)NN=Cc1ccccn1
Inhibition (Plasmodium falciparum [1]): 82%
Inhibition (Plasmodium falciparum [2]): 33%
Inhibition (HepG2): 55%

CCC(ON1C(N)=NC(N)=NC1(C)C)c1ccccc1 (centres undefined)
Inhibition (Plasmodium falciparum [1]): 96%
Inhibition (Plasmodium falciparum [2]): 0%
Inhibition (HepG2): 61%

COc1cc2c(cc1OCCN1CCC(N)CC1)N(C(=O)/C=C/c1ccccc1Cl)CC2.Cl
Inhibition (Plasmodium falciparum [1]): 91%
Inhibition (Plasmodium falciparum [2]): 18%
Inhibition (HepG2): 19%

CCN(CC)CCN(Cc1ccc(-c2ccc(C(F)(F)F)cc2)cc1)C(=O)Cn1c(CCc2ccc(F)c(F)c2F)nc(=O)c2ccccc21.O=C(O)C(O)C(O)C(=O)O
Inhibition (Plasmodium falciparum [1]): 97%
Inhibition (Plasmodium falciparum [2]): 66%
Inhibition (HepG2): 38%

CS(=O)(=O)O.FC(F)(F)COc1ccc(CNCCCCCCNCc2ccc(OCC(F)(F)F)c3ccccc23)c2ccccc12
Inhibition (Plasmodium falciparum [1]): 100%
Inhibition (Plasmodium falciparum [2]): 93%
Inhibition (HepG2): 99%

CN(C)Cc1cccc2nc(-c3csc(Cc4cc(Cl)ccc4OCc4ccccc4)n3)[nH]c12
Inhibition (Plasmodium falciparum [1]): 100%
Inhibition (Plasmodium falciparum [2]): 77%
Inhibition (HepG2): 14%

O=C(/C=C/c1ccc(Cl)c(Cl)c1)NCCCCCN1CCCN(C(=O)Nc2ccc([N+](=O)[O-])cc2)CC1
Inhibition (Plasmodium falciparum [1]): 97%
Inhibition (Plasmodium falciparum [2]): 28%
Inhibition (HepG2): 32%

CC(=O)Nc1ccccc1OCc1cc2cc(C(=O)N3CCC(N4C(=O)OCc5ccccc54)CC3)ccc2o1
Inhibition (Plasmodium falciparum [1]): 99%
Inhibition (Plasmodium falciparum [2]): 98%
Inhibition (HepG2): 34%

Cc1ccc(F)cc1S(=O)(=O)N1CCCCC(c2ccc(C(F)(F)F)cc2)=N1
Inhibition (Plasmodium falciparum [1]): 82%
Inhibition (Plasmodium falciparum [2]): 75%
Inhibition (HepG2): 8%

Cn1c(Nc2cc(C(C)(C)C)on2)nc2cc(Nc3ccnc(Nc4cccc(S(=O)(=O)N5CCOCC5)c4)n3)ccc21
Inhibition (Plasmodium falciparum [1]): 100%
Inhibition (Plasmodium falciparum [2]): 96%
Inhibition (HepG2): 32%

CN(C)c1ccc(CN2CCC(CNC(=O)c3cc(-c4ccccc4Cl)cs3)C2)cc1.O=C(O)C(F)(F)F (centres undefined)
Inhibition (Plasmodium falciparum [1]): 91%
Inhibition (Plasmodium falciparum [2]): 5%
Inhibition (HepG2): 29%

Cl.O=S(=O)(NCCCN1CCOCC1)c1ccc2nccc(Nc3ccc(Oc4ccccc4)cc3)c2c1
Inhibition (Plasmodium falciparum [1]): 95%
Inhibition (Plasmodium falciparum [2]): 92%
Inhibition (HepG2): 1%

COc1cc2c(cc1OC)C(C(=O)c1ccccc1)=NCC2.Cl
Inhibition (Plasmodium falciparum [1]): 85%
Inhibition (Plasmodium falciparum [2]): 62%
Inhibition (HepG2): 19%

CCOC(=O)CNC(=O)N(CCN(Cc1ccccc1)C(=O)NCC(=O)OCC)Cc1ccccc1
Inhibition (Plasmodium falciparum [1]): 98%
Inhibition (Plasmodium falciparum [2]): 0%
Inhibition (HepG2): 9%

O=C(NCc1ccc(Cl)cc1)c1ccc(CN2CCCN(Cc3cccc(O)c3)CC2)cc1.O=C(O)C(F)(F)F
Inhibition (Plasmodium falciparum [1]): 82%
Inhibition (Plasmodium falciparum [2]): 12%
Inhibition (HepG2): 25%

Cc1nnsc1C(=O)Nc1cccc(-c2ccc(-c3nc4cc(F)ccc4[nH]3)cc2)c1
Inhibition (Plasmodium falciparum [1]): 100%
Inhibition (Plasmodium falciparum [2]): 89%
Inhibition (HepG2): 51%
